For orientation: AC50 means the midpoint of the concentration-response curve, whichever way the signal moves.

Consider 12 compounds from PubChem BioAssay AID2283179 (EPA ToxCast).

Inconclusive results are not listed. Active and inactive are the calls of the source. Rule for the calls: active = hit-call score of the fitted dose curve at least 0.9, where 1 is the maximum; inconclusive = response in the unintended direction; inactive = score below 0.9.

Chain of human Microtubule Affinity Regulating Kinase 1 (MARK1), MARK1 (gene 4139) (Q9P0L2 whole entry, looked up): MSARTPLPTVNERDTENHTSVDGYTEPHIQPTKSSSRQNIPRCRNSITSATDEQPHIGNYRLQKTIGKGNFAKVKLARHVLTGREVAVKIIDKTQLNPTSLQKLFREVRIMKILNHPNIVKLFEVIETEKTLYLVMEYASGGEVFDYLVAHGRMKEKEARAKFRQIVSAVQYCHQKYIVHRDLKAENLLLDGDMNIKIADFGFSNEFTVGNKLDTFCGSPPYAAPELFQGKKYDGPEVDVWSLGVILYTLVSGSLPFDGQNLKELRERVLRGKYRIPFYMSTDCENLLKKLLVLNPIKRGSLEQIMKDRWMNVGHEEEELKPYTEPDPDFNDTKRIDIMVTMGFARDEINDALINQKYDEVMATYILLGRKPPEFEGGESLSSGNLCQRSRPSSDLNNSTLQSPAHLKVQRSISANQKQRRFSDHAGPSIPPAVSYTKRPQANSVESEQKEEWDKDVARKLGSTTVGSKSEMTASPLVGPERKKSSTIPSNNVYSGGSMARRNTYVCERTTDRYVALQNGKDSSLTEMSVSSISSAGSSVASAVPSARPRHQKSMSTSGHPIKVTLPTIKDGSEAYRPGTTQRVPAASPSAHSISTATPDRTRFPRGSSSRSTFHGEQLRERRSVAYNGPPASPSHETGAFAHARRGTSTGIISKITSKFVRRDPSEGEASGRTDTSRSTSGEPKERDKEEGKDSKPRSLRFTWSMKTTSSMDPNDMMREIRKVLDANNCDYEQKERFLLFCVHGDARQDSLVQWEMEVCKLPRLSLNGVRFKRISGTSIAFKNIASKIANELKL

This experiment addresses human Microtubule Affinity Regulating Kinase 1 (MARK1), MARK1 (gene 4139) (UniProt Q9P0L2). The experiment in a line: NVS_ENZ_hMARK1: NovaScreen (NVS) Enzymatic Assay for human Microtubule Affinity Regulating Kinase 1 (MARK1). As for the experimental part:
NVS_ENZ_hMARK1 is a biochemical, single-readout assay that uses extracted gene-proteins in a cell-free assay. Measurements were taken 1 hour after chemical dosing in a 384-well plate.NVS_ENZ_hMARK1 is one of one assay component(s) measured or calculated from the NVS_ENZ_hMARK1 assay. It is designed to make measurements of enzyme activity, a form of enzyme reporter, as detected with fluorescence intensity signals by Fluorescence and electrophoretic mobility shift technology.Data from the assay component NVS_ENZ_hMARK1 was analyzed into 1 assay endpoint. This assay endpoint, NVS_ENZ_hMARK1, was analyzed in the positive analysis fitting direction relative to DMSO as the negative control and baseline of activity. Using a type of enzyme reporter, loss-of-signal activity can be used to understand changes in the enzymatic activity as they relate to the gene MARK1. Furthermore, this assay endpoint can be referred to as a primary readout, because this assay has produced multiple assay endpoints where this one serves a enzymatic activity function. To generalize the intended target to other relatable targets, this assay endpoint is annotated to the kinase intended target family, where the subfamily is serine/threonine kinase.
Binding assays used specific radioligands (tritiated, iodinated) with non-radioactive competitive displacement ligands in agonist or antagonist protocols (as indicated) and various reference compounds and inhibitors to titrate specific binding to receptors and transporters. Most enzyme assays (CYPs, kinases, phosphatases, proteases, HDACs) used recombinant protein and specific substrates (fluorescence mostly, some colorimetric and radioactive) and inhibitors, followed by a biochemical separation of substrate and product. All assays for the biochemical HTS were initially run in duplicate at a single concentration (10 uM for CYP450 assays and 25 uM for all others). Assay-chemical combinations meeting a pre-defined threshold (e.g., 30% inhibition and other criteria defined below) were then run in singleton concentration-response format with maximum concentration of 20 uM for CYPs and 50 uM for all others. Each assay was run with positive and negative controls, and concurrent controls on every plate. The follow-up (secondary) screen tested active chemical-pairs in concentration series, as well as a few additional assays not tested in the primary screen, some selected negative inactives, and several cases re-run in the concentration series for confirmatory purposes.
On to `COP(=S)(OC)Oc1nc(Cl)c(Cl)cc1Cl`, for which the outcome was inactive. The same measure, in the same setting: to `CCNC(=O)NC(=O)C(C#N)=NOC` belongs “inactive”; to `CCOP(=O)(OCC)Oc1nc(Cl)c(Cl)cc1Cl`, “inactive”. In the case of `O=S(=O)(O)C(F)(F)C(F)(F)C(F)(F)C(F)(F)C(F)(F)C(F)(F)C(F)(F)C(F)(F)F`, the AC50 is 36.8 µM (active). Still for that read-out and setting: the value for `CN(C)[C@@H]1C(=O)C(C(N)=O)=C(O)[C@@]2(O)C(=O)C3=C(O)c4c(O)cccc4[C@@](C)(O)[C@H]3[C@H](O)[C@@H]12` was 18 µM (active). Consider `COC(=O)c1ccccc1S(=O)(=O)NC(=O)N(C)c1nc(C)nc(OC)n1`, for which the compound was classed as inactive. For the compound `N#CSCSC#N`, the result was inactive. As to `CCOP(=S)(OCC)Oc1nc(Cl)n(C(C)C)n1`, the call was inactive. Still for that read-out and setting: the value for `Nc1c(Cl)cc([N+](=O)[O-])cc1Cl` was “inactive”. On the same count and under the same terms, to `CNC(=S)S` belongs “inactive”; to `COc1nc(C)nc(NC(=O)NS(=O)(=O)c2ccccc2CCC(F)(F)F)n1`, “inactive”.

Consider `O=C(O)C(F)(F)C(F)(F)C(F)(F)C(F)(F)C(F)(F)C(F)(F)C(F)(F)F`, for which the outcome was inactive.
